Values joined by “and” are separate entries in the source; they are usually repeats but may differ in a detail not shown here. Equal values may be shown once. About 83,000 compounds went through this panel and 20% of them were active in at least one assay; those are over-represented in the sample as a whole.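 How to read the values: 0–100, growth inhibition (40 = 60% inhibited); 0, no net growth; -100 to 0, cell death (-40 = 40% of starting cells died; -100 = all dead).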 Unmarked numbers belong to inactive results. Active and inactive are the calls of the source. How the source made its calls: active means growth percent below 10; inactive means the rest.
Test system: MDA-MB-468 breast
Assay: NCI-60 one-dose screen, 48 h (100 = growth as untreated, 0 = no growth, -100 = all killed)
Conditions: 10 µM unless noted

Compound	growth
O=C(CN1CCN(c2cc3c(cc2F)c(=O)c(C(=O)O)cn3C2CC2)CC1)N/N=C/c1ccncc1	99.6%
COc1ccc2c(c1)sc1nc(-c3ccccc3)c(-c3ccsc3)n12	32.5%
c1coc([C@@H]2C[C@@H]3Cc4ccc5ccccc5c4N2O3)c1	89.7%
COc1c(CCC[P+](c2ccccc2)(c2ccccc2)c2ccccc2)cc2c(c1OC)OCO2	-28% (active)
CN1C(=O)NC(c2ccc3c(c2)OCO3)C=C1c1ccccc1 (stereo not drawn)	98.2%
COc1cc(-c2ncn(/C=C\C(=O)OC(C)C)n2)cc(C(F)(F)F)c1	-40.6% (active)
S=C(Nc1ccc(Cl)cc1)c1ccccn1	98.9%
O=C1[C@@H]2Cc3c([nH]c4ccccc34)[C@@H](c3ccc(Cl)cc3)N2C(=O)CN1C1CCN(Cc2c(F)cccc2F)CC1	40.3%
COc1cc(C(=O)/C(C)=C/c2c[nH]c3ccccc23)cc(OC)c1OC	11.4%
O=C1N/C(=N/O)S/C1=C/c1cn(-c2ccccc2)nc1-c1ccccc1	84.6%
CCCN1[C@@H]2CC[C@H]1/C(=C\c1ccc(OC)c(OC)c1)C(=O)/C2=C/c1ccc(OC)c(OC)c1	17.7%
CC(C)Cc1nc(Nc2ccccc2)[nH]c(=O)c1C#N	14.5%
CC(C)C1=NOC(=O)C1=Cc1cn(-c2cccnc2)nc1-c1ccccc1	108%
N=c1c2c(-c3ccccc3)c(-c3ccccc3)oc2ncn1NC(=O)c1cccnc1	105%
C#C[C@@]1(O)[C@@H](CO)O[C@@H](n2cc(Br)c3c(N)ncnc32)[C@@H]1O	-45.1% (active)
CC(=O)O[C@@H]1CC2C(C)(C)CCCC2(C)C2=C1C(=O)C(C(C)C)=CC2=O (stereo partly drawn)	-35.6% (active)
COC(=O)c1cc2c(n1Cc1ccccc1)-c1oncc1CCC2	63.5%
CCOC(=O)c1c(C)oc(C)c(C(=O)OCC)c1=O	103%
O=[N+]([O-])c1ccc2nc(N/N=C/c3ccc(O)cc3)sc2c1	64.2%

Compound	growth
COc1ccc(-c2nc(-c3nc4ccc(OC)cc4[nH]3)c3ccccn23)cc1	72.2%
O=C(O)c1cc(=O)[nH]c(=O)[nH]1	97.9% and 80.6%
Cn1cc(-c2nc(N)nnc2-c2c[nH]c3ccc(Br)cc23)c2cc(Br)ccc21	6.33% (active)
COc1ccc(-c2cc(/C=C/C(=O)c3ccc(N)cc3)[nH]n2)cc1OC	-1.28% (active)
CN(C)c1cccc2[nH]c(-c3[nH]ncc3Nc3ccnc(N)n3)nc12	-67.5% (active)
CCCCOC(=O)c1ccc(C(C)C)cc1	100%
CCNc1nc(-c2ccc(Cl)c(OC)c2)c(-c2ccnc(NCCNS(=O)(=O)c3ccc(Cl)cc3)n2)s1	-8.24% (active)
CCCCCCNC(=O)Oc1ccc(/C(=C(/CC)Cc2ccccc2)c2ccc(OCCN(CC)CC)cc2)cc1	64.4%
COc1ccc(-c2nc3sccn3c2/C=C/C(=O)c2cc(F)cc(F)c2)cc1	85.8%
Nc1c(O)c(S(=O)(=O)O)c(O)c2c1C(=O)c1ccccc1C2=O	1.06% (active)
N#Cc1cc2[nH]c3ccc(OC(F)(F)F)cc3c2oc1=O	95.2%
CCN1CCN(CCCN(C[C@H]2Cc3ccccc3CN2)[C@H]2CCCc3cccnc32)CC1	87.1%
COc1ccc(C2OCC(C)(C)CO2)cc1OC	92.4%
CCC(C)(C)C(=O)O[C@H]1C[C@@H](C)C=C2C=C[C@H](C)[C@H](CC[C@@H]3CC=CC(=O)O3)[C@H]21	52.1%
CCCCCCCCCCCCCCCCCCOc1ccccc1CC(=O)OCC[N+]1(C)CCOCC1	51.9%
COc1cc(Cn2c(-c3nonc3N)nc3ccccc32)ccc1C	40.9%
O=C(c1cccc(C(=O)c2ccc3c4c(cccc24)C(=O)N(c2ccccc2)C3=O)c1)c1ccc2c3c(cccc13)C(=O)N(c1ccccc1)C2=O	91.3%
O=S(=O)(c1cc(Cl)ccc1O)c1cc(Cl)ccc1O	63.1%
C[C@H](CCC(=O)NCc1ccc(C(=O)Nc2ccccc2N)cc1)[C@H]1CC[C@H]2[C@@H]3[C@@H](O)C[C@@H]4C[C@H](O)CC[C@]4(C)[C@H]3CC[C@]12C	71.2%

From PubChem BioAssay (NCI)
